Test results as given in the supplement of paper PMC6555819.

The sequences below were run on PXR homodimer (NR concentration 270 nM) (assay: PBM binding z-score (relative to random genomic background probes); higher = stronger binding; sequences stand for … in GC…GCGATTGACAGCGTAGAATGAAGG).
How it was run: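 On custom Agilent 4×180K arrays, double-stranded probes with 34-nt variable regions carried direct-repeat seeds, single-nucleotide variants, half-site ablations or random human genomic background. Ligand-free nuclear receptor dimers were applied for 1 h, and binding was read with antibodies against each partner (one per run). Binding z-scores come from regression-normalized fluorescence, with the random background probes as reference.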
For TCTTGTAGATCAAACAGGTTAAGAAAGCCTGAGT, the PBM binding z-score was 0.338. Work on GCTAGTTGGTCAGTATAAGGTCACACACCGGTCG yielded a PBM binding z-score of 1.61. Sequence ATCTCTAGGTAACAAGTTCAGAGAAAGAGAGGAC has a PBM binding z-score of 1.6. TCTATTAGTTGTAGGGCAACCGACGAGTCCGTTT showed a PBM binding z-score of 0.613. For AGAATGAAGTTATACGTAGATCAGGGAAGAAAGT, the PBM binding z-score was 0.326. Work on TAGCCTAGGTCATTAGGCCAGTATAGTACGCATC yielded a PBM binding z-score of -0.114. In the case of CCTTACGGGTCTCGAGGTTATAGCACGACGAGCG, the PBM binding z-score is reported as -0.353. ATACCAAGGTGATCGTAAGGTCGTTGATACTAAC was tested, and the PBM binding z-score was 1.42. For TTACCAAGGTGCAAGGTCGTTGATGCACGCCTTG, the PBM binding z-score was 0.648. In the case of TCTTATAGGTAAACAGGTGAAAGTCCGTAAGTTA, the PBM binding z-score is reported as 0.655. Work on ATACCAAGGTGATCGTGAGGTCCTTGATACTAAC yielded a PBM binding z-score of 0.00841. Sequence TCATATAGGTAAAGGTGATAGTCGAACGATATGA has a PBM binding z-score of 0.262. AGACAAAGTTCACTAGGTAACGTAAGATTCAGCT showed a PBM binding z-score of 2. For GATGCTAGGTCAGGTTGGTCAGCTAACGGGTACG, the PBM binding z-score was 0.0675. With CCTTACTGGTCACGAGGTTATAGCACGACGAGCG the PBM binding z-score was 0.447. For TCTTGTAGATCAGCAAGTTAAGAAAGCTGGCCAA, the PBM binding z-score was -0.549. For TCATATAGGGAAATGCTAGGTGAAAGTCCGATCT, the PBM binding z-score was 0.552. GCAAATAGGTAATACAAGGTGAAAGTCCGATTGT showed a PBM binding z-score of 0.202. Sequence GCTTACGGGTCAACGGTTATAGCATGAATAGAAT has a PBM binding z-score of 0.0463. For GCGACTGGGGCATCAGCAGATTACCATAACTTAA, the PBM binding z-score was -0.328. Work on GCGACTGCGGCAAAGCAGGTTACCATAAGGTTGG yielded a PBM binding z-score of -0.666. Work on GCGACTGGGGCATTAGCAGGTTACCATAACTTAA yielded a PBM binding z-score of -0.13. ATCGCTAGGTAAAGATAGTTCAGTGAATGCAAAT showed a PBM binding z-score of 0.193. Work on TAGCCTAGGTCAGATCGGGCCAATATACGCTATA yielded a PBM binding z-score of -0.489. Sequence CCTACCGGGCCACGAAAGGTCATTGATTCAGTGA has a PBM binding z-score of 2.13. In the case of CCTTACGGGTCACTGACAGGTTATAGAATTTGGA, the PBM binding z-score is reported as 0.414. CCTTACGGGTCACTGACAGATTATAGCATTTGGA was tested, and the PBM binding z-score was 0.241. Work on TCCCGGAGGACACGAAAGGTCAGAGCTCGACATC yielded a PBM binding z-score of 0.5. In the case of TCTCAGAGGACACGAAAGGTCAGAGCTCGACATC, the PBM binding z-score is reported as 0.423. CGTCCGAGGTCAGCAGGTCAGTGAAAGCGACGTG was tested, and the PBM binding z-score was 0.531. For AGAATGAGGATATTAAGATCAGGGAATTGCGGTC, the PBM binding z-score was 0.0307. CCTAGCAGCCCAGGGTCACTCAAGCATTTCGCTT gave a PBM binding z-score of 0.192. GCTGCTAGGTCAACTGTTGGTCAGCTAAAGCTCG gave a PBM binding z-score of -0.906. With ACTGGCAGGCCAAGGGTCACTCAAGATTAGTCCG the PBM binding z-score was -0.0528. Sequence CCTCGGAGGACAGAAGGTCGGAGCTGTCCGCTTT has a PBM binding z-score of -0.764. In the case of TAGCCTAGGTCAGGCGGGCCAGTATAGTGTCGGC, the PBM binding z-score is reported as -0.632. AGAATGAGGTTAAGCTCAGGGAAACAGAATACAT gave a PBM binding z-score of 0.0253. For CTTCAAAGTTCAACTAAGGTAACGTAAAGCACGC, the PBM binding z-score was 4.16. TTACCAAGGTGAAGGTCTTTGATCCCTCTGTAGA was tested, and the PBM binding z-score was -0.43. ATCTCTAGGTAAATTTCAGTGAAAGATCGATAGA showed a PBM binding z-score of 0.265.
